Source: PubChem BioAssay (National Center for Advancing Translational Sciences (NCATS))
PKM2 act – activators of human pyruvate kinase M2; P14618; purified PKM2, Kinase-Glo ATP luminescence, activation; response scale: 0% is enzyme alone, no compound; Potency, µM (highest dose often 57.5 µM), actives largely listed as activators; 0.34% of 260,000 active; AID 1631; note: nearly all actives have a fitted effect of over 55% in size
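hPK-M2, >95% pure; 0.1 mM ADP / 0.5 mM PEP final; imidazole pH7.2 buffer w/ 7 mM MgCl2, 50 mM KCl; 1 h RT; Kinase-Glo lum. Intermediate enzyme activity for dual inhibitor/activator qHTS.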
Tb PFK inh-1 – T. brucei PFK enzyme inhibition; O15648; T. brucei PFK, ADP-Glo luminescence; Potency, µM (doses to about 57.5 µM), actives largely listed as inhibitors; 0.17% of 330,000 active; note: nearly all actives have a fitted effect of over 60% in size
Target sequence (O15648 whole entry, looked up): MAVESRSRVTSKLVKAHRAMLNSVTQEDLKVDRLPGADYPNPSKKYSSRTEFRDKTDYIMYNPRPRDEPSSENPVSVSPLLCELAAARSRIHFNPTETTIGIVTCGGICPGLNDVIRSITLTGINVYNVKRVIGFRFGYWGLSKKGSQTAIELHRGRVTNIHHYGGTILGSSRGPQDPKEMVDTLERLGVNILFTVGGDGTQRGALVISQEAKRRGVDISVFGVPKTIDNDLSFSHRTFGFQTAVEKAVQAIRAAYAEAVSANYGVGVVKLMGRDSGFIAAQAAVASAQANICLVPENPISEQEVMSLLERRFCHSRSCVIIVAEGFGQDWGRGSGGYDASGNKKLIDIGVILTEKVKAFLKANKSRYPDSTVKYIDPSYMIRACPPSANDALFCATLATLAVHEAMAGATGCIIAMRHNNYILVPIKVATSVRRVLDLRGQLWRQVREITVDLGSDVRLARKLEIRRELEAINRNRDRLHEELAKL
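PFK 1.25 nM, F6P 0.5 mM, ATP 0.1 mM, 0.1 M TEA pH 8.0, 5 mM MgCl2, 0.01% Tween20, 0.1% BSA; 45 min RT. ADP-Glo readout. qHTS titration up to 57 uM; curves fitted, compounds curve-classed.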
ELG1 repair inh – blocks ELG1-dependent DNA repair in HEK293T cells; 2.3% of 330,000 active; Potency, µM (series often up to 46.1 µM), hits mostly inhibitors; HEK293T ELG1-luciferase reporter, luminescence, 16 h; DNA damage induced by 5-fluorouridine; note: nearly all actives have a fitted effect of over 55% in size
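Step one: seed 2,000 cells per well. Step two: pin-transfer compound or DMSO alongside 5-fluorouridine. Step three: incubate 16 hr, 37 °C, 5% CO2. Step four: add ONE-Glo, wait 30 min, read luminescence.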
Rango-impB inh – Rango-importin beta binding inhibition; Q14974; Rango CFP/YFP FRET sensor + importin beta, 45 min; Potency, µM (series often up to 92.2 µM); 0.031% of 340,000 active; calls by dose curve; note: nearly all actives have a fitted effect of over 15% in size
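FRET biosensor Rango (snurportin 1 IBB between N-terminal EYFP and C-terminal Cerulean), 50 nM in PBS/1 mM DTT/0.02% Tween-20/0.1% BSA, preincubated 5 min RT with compound; 0.125 microM importin beta added, 45 min RT, CFP/YFP FRET ratio read.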
PGK inhibitor – T. brucei PGK inhibition; PGK/GAPDH coupled, Kinase-Glo luminescence, 60 min; Potency, µM (doses to about 57.5 µM), hits mostly inhibitors; 0.043% of 380,000 active; P07378; AID 602233; note: nearly all actives have a fitted effect of over 60% in size
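Luminescent ATP detection (Kinase-Glo Plus) follows a 60-minute room-temperature incubation, with wells lacking PGK as controls. Buffer: 100 mM TEA (pH 7.6), 5 mM MgCl2, 0.01% Tween-20. Coupling enzyme GAPDH (100 nM final) supplies unstable 1,3-BPG in-well.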
Rango dissoc inh – inhibition of RanGTP-driven Rango-importin beta dissociation | Biochemical FRET Rango-importin beta, RanGTP-induced dissociation | Potency, µM (series often up to 46.1 µM) | 0.071% of 340,000 active | AID 540253; calls by dose curve; note: nearly all actives have a fitted effect of over 45% in size
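Rango (0.1 uM)–importin beta (0.25 uM) complex; RanGTP-RCC1 trigger; 45 min RT; CFP/YFP FRET read.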
Tb PFK KinaseGlo – Tb phosphofructokinase inhibition, orthogonal luminescence. Tb PFK enzyme, ATP depletion, Kinase-Glo Plus luminescence. shares compounds with Tb PFK inh-1. Potency, µM (highest dose often 57.5 µM). 47% of 1,100 active. AID 504636; calls by dose curve; note: nearly all actives have a fitted effect of over 60% in size
Tb PFK inh-2 – validation of T. brucei phosphofructokinase inhibitors; shares compounds with Tb PFK inh-1; purified T. brucei PFK, ADP-Glo luminescence, 45 min; Potency, µM (series often up to 57.5 µM), actives largely listed as inhibitors; 41% of 1,100 active; AID 504637; note: nearly all actives have a fitted effect of over 60% in size
A number is an active result; i = inactive; ? = inconclusive; nt = no result shown; [ ] = dose if it differs, or a comment. Shown are actives, neighbours in structure and some others; about 2.4% of the full set was active somewhere. Unless noted, calls come from the whole dose curve; as a rule, active = well fitted curve in the direction sought with a large enough effect; inconclusive = small, poorly fitted or top-dose-only effect, or another doubt; inactive = no such curve, though single readings can be large; an effect the other way counts as inactive or inconclusive.

SMILES	PKM2 act	Tb PFK inh-1	ELG1 repair inh	Rango-impB inh	PGK inhibitor	Rango dissoc inh	Tb PFK KinaseGlo	Tb PFK inh-2
COc1ccc(C(=O)/C=C/c2cccs2)c(OC(=O)N2CCOCC2)c1	i	i	?	i	i	i	nt	nt
O=[N+]([O-])c1ccc(CSc2nnc(-c3cnccn3)o2)cc1	i	23.9µM	i	i	i	i	?	?
Cc1c(NS(=O)(=O)c2ccccc2)ccc([N+](=O)[O-])c1Cl	nt	nt	nt	i	i	i	nt	nt
CC(C)(C)NC(=S)N1Cc2ccccc2-n2nncc2C1	nt	nt	nt	nt	i	nt	nt	nt
O=[N+]([O-])c1ccc(CNc2cccc(F)c2)s1	i	13µM	i	i	i	i	5.4µM	13µM
C=CC#CC[N+]1(CC#Cc2ccccc2)CCOCC1	i	?	i	i	i	i	i	?
COc1ccc2o/c(=N/NC(=O)c3cccs3)c(C(N)=O)cc2c1	i	?	?	?	i	?	i	?
O=C(COc1ccccc1[N+](=O)[O-])Nc1cccc(S(=O)(=O)NC2=NCCCCC2)c1	nt	?	?	i	i	i	?	?
Cc1ccc(C(=O)O)cc1NC(=S)NC(=O)Cc1ccccc1	i	?	i	i	i	i	i	?
O=C(COc1ccc(Cl)cc1Cl)Nc1ccc(S(=O)(=O)NC2=NCCCCC2)cc1	i	15µM	i	i	i	i	?	30µM
Cc1c(Cl)cccc1NC(=O)C(=O)NNC(=O)c1ccccc1F	i	?	i	i	i	i	i	?
O=C(O)Cc1sc(-c2ccccc2Cl)nc1-c1ccccc1	i	?	i	i	i	i	i	i
C[C@]12CCC(=O)C[C@H]1CC[C@@H]1[C@@H]2CC[C@]2(C)C(=O)CC[C@@H]12	nt	i	?	i	i	i	nt	nt
O=C(Nc1ccc(F)c([N+](=O)[O-])c1)c1cccn(Cc2ccccc2)c1=O	nt	nt	nt	nt	i	nt	nt	nt
CC(C(Sc1ccccc1N)c1ccccc1)[N+](=O)[O-] (stereo not drawn)	i	24µM	?	i	i	i	?	?
O=c1c2ccccc2nc2n1CCC2	i	?	i	i	?	i	26.9µM	16.9µM
O=C(Cc1ccc(Cl)c(Cl)c1)OCC(=O)c1ccc[nH]1	i	?	i	i	i	i	9.5µM	19µM
COc1ccc(NC(=O)c2cccn(Cc3ccc(Cl)cc3)c2=O)c(OC)c1	nt	nt	nt	nt	i	nt	nt	nt
CN(C)c1ccc(/C=N/NC(=O)c2ccnn2C)cc1	i	?	?	i	i	i	i	i
NNC(=O)c1ccc(O)cc1	nt	i	i	i	i	i	nt	nt
CS(=O)(=O)N1CCN(Cc2ccc([N+](=O)[O-])cc2)CC1	i	?	i	i	i	i	?	?
CC(=O)c1c(C)nc(-c2ccc(Cl)cc2)nc1N=CN(C)C	i	2.69µM	?	i	i	i	9.53µM	12µM
Cc1cccc(NCc2ccc([N+](=O)[O-])s2)c1	i	?	?	i	i	i	21µM	?
Cn1cccc1/C=C1\SC(=S)N(CC(=O)O)C1=O	i	?	i	?	i	?	nt	nt
CCC1(CC)C(=O)NC(=Nc2cccc(C(F)(F)F)c2)NC1=O	i	i	?	i	i	i	nt	nt
SMILES	PKM2 act	Tb PFK inh-1	ELG1 repair inh	Rango-impB inh	PGK inhibitor	Rango dissoc inh	Tb PFK KinaseGlo	Tb PFK inh-2
O=C(N/N=C/c1cc(Br)c(Br)s1)c1ccncc1	i	i	?	i	i	i	nt	nt
Cc1cc2c(cc1[N+](=O)[O-])NC(CNC(C)C)CC2 (stereo not drawn)	i	12µM	i	i	i	i	27µM	17µM
O=C(Nc1ccc(Br)cc1C(=O)c1ccccc1Cl)c1ccccc1F	nt	nt	nt	nt	i	nt	nt	nt
C/C(C/C(C)=C1/SC(=S)NC1=O)=C1\SC(=S)NC1=O	i	?	i	i	?	i	i	?
O=C(COc1cccc(Cl)c1)N1CCN(CCc2ccncc2)CC1	nt	nt	nt	nt	i	nt	nt	nt
Cc1cccc(OC(C)C(=O)NCC2(N(C)C)CCCCC2)c1C (stereo not drawn)	nt	nt	nt	nt	i	nt	nt	nt
S=C1CN=C(c2ccccc2Cl)c2cc(Cl)ccc2N1	i	i	i	i	i	i	nt	nt
C/C=C1/CN2C3CC1C(CO)(C(=O)OC)C2Cc1c3n(C)c2ccccc12 (stereo not drawn)	i	i	i	i	i	i	nt	nt
Nc1c(C(=O)Nc2ccc(Br)cc2F)sc2nc3c(cc12)N1CCC3CC1	nt	nt	nt	nt	i	nt	nt	nt
Cc1ccc(-n2c(/C=C/c3cccc4ccccc34)nc3ccccc3c2=O)cc1	nt	nt	nt	nt	i	nt	nt	nt
S=C(NCCCN1CCOCC1)N1CCN(c2cccc(Cl)c2)CC1	nt	?	i	i	i	i	21.3µM	26.9µM
COc1cc(C=NNC(=O)c2ccc(NS(=O)(=O)c3cccs3)cc2)cc(Br)c1O	nt	?	i	?	i	?	i	?
O=C(Cc1ccc(Cl)c(Cl)c1)Nc1cccnc1	i	15.1µM	i	i	i	i	3.79µM	12µM
COC(=O)C1=C(c2ccc(C(C)=O)cc2)C[C@@H]2CC[C@H]1N2C(=O)NC1Cc2ccccc2C1	nt	i	i	i	i	i	nt	nt
Cn1cnnc1Sc1cc(N2CCNCC2)ccc1[N+](=O)[O-]	i	i	i	i	i	i	nt	nt
O=C(COc1ccc(Cl)cc1)OCC(=O)c1ccc[nH]1	nt	?	?	i	i	i	i	?
C[C@@H]1NCCc2cc(O)c(O)cc21	nt	?	i	i	i	i	8.49µM	?
Cc1nc2ccccc2c(=O)n1-c1ccc(F)cc1	i	i	i	i	i[11.5 µM]	i	nt	nt
C/C(=N\NC(=O)Cc1ccc(Cl)c(Cl)c1)c1cccnc1	i	19µM	i	i	i	i	12µM	?
O=C(O)CCCNc1ccc(S(=O)(=O)Nc2ccccc2C(=O)O)cc1C(=O)O	i	?	i	i	nt	i	i	?
CC1OC(OC2C(O)CC(OC3C(O)CC(OC4CCC5(C)C(CCC6C5CCC5(C)C(C7=CC(=O)OC7)C(O)CC65O)C4)OC3C)OC2C)CC(O)C1O (stereo not drawn)	nt	nt	nt	i	i	?	nt	nt
Cc1cccc(N2CCN(C(=S)c3ccc([N+](=O)[O-])cc3)CC2)c1	i	?	i	i	i	i	24µM	?
Cc1ccccc1NC(=O)CSc1ccsc1[N+](=O)[O-]	i	27µM	i	i	?	i	11µM	17µM
O=c1[nH]c2ccsc2c(=O)n1-c1ccc(F)c(Cl)c1	i	?	i	i	i	i	i	i
O=Cc1cn(Cc2ccc([N+](=O)[O-])cc2)c2ccccc12	i	16.9µM	i	i	i	i	?	?
COC(=O)\C(C(C)=O)=C(/C=C/C=C/C=C/N(C)C)N(C)C	i	?	i	?	?	i	?	?
O=C1OCCC1C(=O)c1ccccc1 (stereo not drawn)	nt	nt	nt	nt	i	nt	nt	nt
